Screening results: PubChem BioAssay, National Center for Advancing Translational Sciences (NCATS)
Most compounds without a hit are left out; they make up all but 21% or so of the library.
ClpP mod: qHTS Assay for Activators of ClpP; Potency, µM (series often up to 57.5 µM), for the others: at the top dose activity change, negative = active; hit rate 1.9% among 340,000; AID 651965, 2013; purified B. subtilis ClpP, FRET peptide cleavage, 20 min; active means well fitted falling curve with a large enough effect; inconclusive means small, poorly fitted or top-dose-only effect; inactive means no such curve, though single readings can be large or run the other way; further: potency means the concentration at half of the fitted maximal effect; the source files actives as falling curves though it sought activators and does not explain the sign; nearly all actives have a fitted effect of over 65% in size
Target sequence (P80244 whole entry, looked up): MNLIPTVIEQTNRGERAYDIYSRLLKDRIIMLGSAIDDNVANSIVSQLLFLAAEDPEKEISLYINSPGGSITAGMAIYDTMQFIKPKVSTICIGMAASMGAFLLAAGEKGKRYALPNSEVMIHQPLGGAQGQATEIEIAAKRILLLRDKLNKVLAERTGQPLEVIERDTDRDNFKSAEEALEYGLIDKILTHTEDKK
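Buffer: 100 mM Tris/HCl pH8, 100 mM KCl, 0.05% low protease BSA, 2.5% glycerol, 0.01% Tween-20. ClpP 10 microg/mL final; 20 min RT; delta FRET normalized to ADEP and DMSO controls.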
DRD3 agonist: agonists of human D3 dopamine receptor; AID 652048; P35462; hit rate 0.58% among 410,000; D3R DiscoveRx beta-arrestin cells, luminescence, 90 min; max activation, %; in the data active means max activation above about 30%; further: 0% is about no effect
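Cells at 1500/well, incubated overnight, then treated with pinned compounds (dopamine as control) for 90 min at 37 degrees C. DiscoveRx reagent added for 30 - 60 minutes at room temperature; luminescence read.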
IL1B secr inh: blocks inflammasome-driven IL-1 beta release; hit rate 4.7% among 360,000; THP-1 LPS/ATP IL-1B secretion, AlphaLISA, 16 h; stronger effect = lower value; activity change, % at 57.5 µM; in the data active means activity change below about -50%; inconclusive means mostly about -30% to -49%; further: on the % scale 0 is the no-effect control and ±100 the full control effect
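THP-1 cells pretreated 1 hr with compounds (up to 57.5 uM final), then stimulated with LPS (250 ng/mL final) plus ATP (1.25 mM final); secreted IL-1B measured by AlphaLISA after 16 hr, decreased signal indicating inhibition.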
D3 antag: antagonists of human D3 dopamine receptor; hit rate 2.5% among 360,000; D3R cells, DiscoveRx beta-arrestin luminescence, antagonist mode; stronger effect = lower value; max response, negative = inhibition, %; in the data active means max response below about -50%; inconclusive means no clear call, values can overlap the other calls; further: on the % scale 0 is the no-effect control and ±100 the full control effect
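Cells plated overnight at 1500 cells/well, then exposed to library compounds with dopamine controls for 90 minutes at 37 degrees C. DiscoveRx reagent added for 30–60 minutes at room temperature; luminescence read, quantitative HTS format.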
DT40 TDP1 CPT: growth inhibition of DT40 Tdp1-/-;hTDP1 cells with camptothecin (screen for TDP1 inhibitors); Potency, µM (highest dose often 46.2 µM), for the others: top-dose activity change, negative = growth inhibition, usual class: inhibitors; AID 686979; chicken DT40 Tdp1-/-;hTDP1 cells + 20 nM CPT, ATP luminescence, 48 h; hit rate 12% among 420,000; further: potency means the concentration at half of the fitted maximal effect; on the % scale 0 is the no-effect control and ±100 the full control effect; nearly all actives have a fitted effect of over 55% in size
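Cell growth measured by CellTiter-Glo luminescence after a minimum 48 h, 37 C compound exposure with 20 nM CPT in Tdp1-knockout DT40 cells stably expressing hTDP1, seeded 400/well; qHTS titration format.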
DT40 TDP1 no CPT: qHTS for Inhibitors of human tyrosyl-DNA phosphodiesterase 1 (TDP1): qHTS in cells in absence of CPT; hit rate 15% among 420,000; DT40 Tdp1-/- hTDP1 cells, no CPT, ATP luminescence, 48 h; Potency, µM (top dose mostly 46.2 µM), inactives show at the highest dose activity change, negative = growth inhibition, usual class: inhibitors; further: potency means the concentration at half of the fitted maximal effect; on the % scale 0 is the no-effect control and ±100 the full control effect; nearly all actives have a fitted effect of over 55% in size
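Chicken DT40 Tdp1-/- cells complemented with human TDP1, screened without camptothecin (DMSO vehicle only), 400 cells/well. Compounds pin-transferred, cells incubated at 37 °C for at least 48 hr. Growth read as ATP-dependent luminescence (CellTiter-Glo, 30 min at RT).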
* = called active by the depositor; i = inactive; ? = inconclusive; · = no result shown; [ ] = dose if it differs, or a comment. Unless noted, the call rests on the fitted dose curve; in most records, active means well fitted inhibition curve with a large enough effect; inconclusive means small, poorly fitted or top-dose-only effect; inactive means flat fitted curve, though single readings scatter.

SMILES | ClpP mod | DRD3 agonist | IL1B secr inh | D3 antag | DT40 TDP1 CPT | DT40 TDP1 no CPT
COc1ccc(OC)c(NC(=O)CN(c2ccccc2OC)S(=O)(=O)c2ccc(C)cc2)c1 | -2% | 7 | · | · | 16µM* | 26µM*
O=S(=O)(Nc1ccccc1)c1ccc(NS(=O)(=O)c2c(F)cccc2F)cc1 | -23% | 41* | 18 | 6 | 8% | -2%
CCn1nc(C)cc1C(=O)Sc1ccc(C)cc1 | · | 1 | ? | 5 | ? | ?
CCOC(=O)C1CCN(Cc2cc(=O)oc3cc(C)c(Cl)cc23)CC1 | · | 36* | 10 | 11 | ? | 23µM*
CN(C(=O)c1ccc(NC(=O)Cc2cccc(NC(=O)C3CCCN(C(=O)C4CCC4)C3)c2)cc1)C1CCCC1 (configuration not stated) | -7% | -8 | 18 | 0 | 0.18µM* | ?
COc1ccc(CNc2oc(/C=C/c3cc(OC)c(OC)c(OC)c3)nc2C#N)cc1 | 4% | 15 | · | · | ? | ?
COc1ccc(NC(C)=O)cc1NC(=O)CSc1nc2ncccc2[nH]1 | -1% | 2 | -1 | 3 | 13µM* | 18µM*
CN(Cc1ccc(Cl)cc1)C(=O)c1cc(S(=O)(=O)N2CCOCC2)ccc1N1CCCC1 | -3% | 2 | -9 | 1 | ? | ?
Cc1ccccc1CNC(=O)C1CCN(c2nnc(N3CCCC3=O)s2)CC1 | -2% | 0 | -5 | 0 | 4% | -1%
O=C1CSC2(CCN(CCCN3c4ccccc4Sc4ccc(Cl)cc43)CC2)N1 | · | -4 | · | · | 24µM* | 9.4µM*
Cc1ccccc1NC(=O)c1csc2c1CCCC2 | 3% | -17 | -22 | -19 | 5.8µM* | 21µM*
Cc1cccc2cc(C(c3nnnn3Cc3ccccc3)N3CCCc4ccccc43)c(=O)[nH]c12 (configuration not stated) | -4% | -2 | 46 | 2 | 13µM* | 16µM*
CCOC(=O)C1CN(S(C)(=O)=O)c2cc(CC(=O)OC)ccc2O1 (configuration not stated) | · | 10 | -101* | 12 | 8% | 11%
CCOC(=O)C[C@H]1c2cc(F)ccc2S(=O)(=O)N1C1CCCC1 | 1% | 20 | 25 | -17 | -21% | ?
O=C1N=C2N(CCN3CCCCC3)c3ccccc3N2/C1=C\c1ccc([N+](=O)[O-])s1 | 1% | 0 | -19 | 2 | 9.2µM* | ?
Cc1ccc(NC(=O)c2ncn(CCCNCC3CCCCC3)n2)cc1C | 0% | 2 | ? | 15 | ? | 21µM*
COc1ccc(NC(=O)N(C)C[C@@H]2Oc3ccc(NC(=O)NC(C)C)cc3CC(=O)N([C@H](C)CO)C[C@@H]2C)cc1 | 0% | -21 | -17 | -18 | -21% | 5%
COc1ccc(CCC(=O)NNC(=O)Nc2ccc(OC)c(OC)c2)cc1 | 0% | 2 | 20 | 5 | -2% | 25%
COc1ccccc1-c1cc(-c2ccccc2)nc(SC(C(N)=O)c2ccccc2)c1C#N (configuration not stated) | -25% | -1 | 15 | -5 | ? | 23µM*
Cc1nn(CCCC(=O)NCc2cccc(F)c2)c(=O)c2nn(-c3ccccc3)c(C)c12 | 1% | -16 | · | · | ? | ?
CCC(C)(C)NC(=O)C(c1ccc(F)cc1)N(Cc1ccco1)C(=O)c1snc(C(N)=O)c1N (configuration not stated) | -4% | 15 | -2 | 14 | ? | -37%
O=C(Nc1ccc(Br)cc1F)C(NS(=O)(=O)c1cccc2nsnc12)c1ccccc1 (configuration not stated) | -2% | -5 | · | · | -9% | -8%
COCC(=O)N1CCC2(CC1)CCN(c1ccccc1)CC2 | · | · | · | · | -4% | -10%
CCOc1ccccc1-n1nnc(-c2nsc(NC(=O)c3ccc(C)cc3)n2)c1C | -10% | -13 | · | · | ? | ?
CC(=O)c1c(N2CCN(CCO)CC2)nc(=S)n(-c2ccccc2)c1C | · | 4 | 0 | 3 | -3% | 14%
